PP5 primary – inhibitors of human protein phosphatase 5 (PP5) | purified PP5c, OMFP substrate fluorescence | inhibition, % at 6.7 µM | AID 1987 | 320,000 compounds, 0.18% hits | P53041;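 active = inhibition above the campaign's mean inhibition across all tested compounds plus 3 SD, cut at about 9.5% in these data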;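 also: 0% = DMSO only and 100% = 100 µM cantharidin control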
Target sequence (P53041 whole entry, looked up): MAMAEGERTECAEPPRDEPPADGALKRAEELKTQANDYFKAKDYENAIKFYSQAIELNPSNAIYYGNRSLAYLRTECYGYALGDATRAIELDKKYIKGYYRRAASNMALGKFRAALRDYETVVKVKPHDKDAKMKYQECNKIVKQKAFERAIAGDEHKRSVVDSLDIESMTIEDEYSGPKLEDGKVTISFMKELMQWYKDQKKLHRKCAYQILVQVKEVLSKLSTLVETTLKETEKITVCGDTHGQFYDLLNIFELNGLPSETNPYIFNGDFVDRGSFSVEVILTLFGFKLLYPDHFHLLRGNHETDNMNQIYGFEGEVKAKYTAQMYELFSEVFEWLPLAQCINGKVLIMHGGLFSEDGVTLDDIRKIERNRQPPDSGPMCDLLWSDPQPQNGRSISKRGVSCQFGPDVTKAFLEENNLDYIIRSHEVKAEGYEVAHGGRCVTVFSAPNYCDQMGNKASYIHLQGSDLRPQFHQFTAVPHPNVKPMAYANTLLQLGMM
PP1 inh – counter-screen for PP5 inhibitors: inhibitors of human PP1-alpha; purified PP1alpha, OMFP fluorescence; inhibition, % at 6.7 µM; 320,000 compounds, 0.9% hits;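 active = inhibition above the mean inhibition of all tested compounds plus 3 SD, computed separately for each screening campaign, cut at about 15% in these data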
PREPL inhibitor – inhibitors of human prolyl oligopeptidase-like enzyme PREPL | inhibition, % at 5.96 µM | Q4J6C6 | 320,000 compounds, 0.68% hits | AID 2751 | recombinant PREPL, fluorescence polarization activity-based probe; in the data active = inhibition above about 43%;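 also: 0% = enzyme with DMSO and 100% = wells lacking enzyme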
Rpn11 block – Rpn11 (human) deubiquitinase inhibition; O00487; human 26S proteasome, Ub4-pepOG fluorescence polarization; 20S core pre-blocked with epoxomicin; inhibition, % at 20 µM; 360,000 compounds, 0.59% hits; AID 588493;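 active = inhibition at 20 µM, scaled to each plate's controls, above about 33%, limit read from the data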
NadD block – NadD (S. aureus) enzyme inhibition | AID 602399 | inhibition, % at 20 µM | 360,000 compounds, 0.78% hits | purified NadD enzyme, colorimetric absorbance read-out; in the data active = inhibition above about 26%
PP1 inh confirm – human PP1 phosphatase inhibition, confirmation; shares compounds with PP1 inh; purified PP1alpha, OMFP substrate fluorescence; inhibition, % at 6.7 µM; 1,900 compounds, 52% hits; AID 2358;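 active = mean PP1 inhibition above a set limit taken from the earlier primary screen, cut at about 15% in these data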
PP5 inh counter – counter-screen for PP1 inhibitors: human PP5 phosphatase inhibition; 1,900 compounds, 4% hits; AID 2360; inhibition, % at 6.7 µM; purified PP5c, OMFP fluorescence; shares compounds with PP1 inh;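 active = mean PP5 inhibition over triplicate wells above about 9.5% taken from the earlier PP1 screen, limit read from the data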
An asterisk follows results filed as active; · = not tested or not shown. Sampled rows, rich in hits. Any-hit rate of the full collection: about 2.4%.

SMILES | PP5 primary | PP1 inh | PREPL inhibitor | Rpn11 block | NadD block | PP1 inh confirm | PP5 inh counter
O=C(Nc1ccc(S(=O)(=O)N2CCCCCC2)cc1)c1[nH]ncc1[N+](=O)[O-] | 0 | 58* | -2 | -12 | 5 | 16* | -4
C#CCOCCOCCOCCNc1nc(N2CCN(C(=O)[C@H](CCCCN)n3cc(CCCC)nn3)CC2)nc(N2CCN(C(=O)[C@H](Cc3ccc(O)cc3)n3cc(CCO)nn3)CC2)n1 | 2 | 21* | -26 | 37 | 22 | -10 | 0
Cc1cc(C)c(C)c(S(=O)(=O)N(C)CCc2ccccn2)c1C | · | · | 18 | -5 | -7 | · | ·
Cc1cccc(-c2oc3ccc(-c4ccc5c(c4)OCO5)cc3c2C(=O)OCc2ccc(O)cc2)c1 | -1 | -2 | 6 | 3 | -4 | · | ·
CCOc1cc(/C=N/NC(=O)Cn2nc([N+](=O)[O-])cc2C)ccc1OCc1ccc(F)cc1 | 1 | 18* | 14 | -1 | -1 | 17* | -2
Cc1cccnc1Nc1nc(-c2ccccn2)cs1 | 6 | 28* | 23 | -8 | -2 | 36* | 5
O=C(Nc1nc(-c2nc3ccccc3s2)cs1)C1CC1 | 1 | 24* | -30 | 0 | -6 | 26* | 0
COc1cc(/C=C2\SC(=Nc3ccccc3)N(CCc3c[nH]c4ccccc34)C2=O)ccc1OC(C)C(=O)O (centres undefined) | 1 | 18* | 27 | 11 | 19 | 12 | 0
COc1ccccc1C1/C(=C(\O)c2ccc3c(c2)OCCO3)C(=O)C(=O)N1CCCn1ccnc1 (centres undefined) | 1 | 3 | 5 | 2 | 9 | · | ·
CCOC(=O)C1(Cc2cccc(Cl)c2)CCCN(C(=O)CN2C(=O)CSC2=O)C1 (centres undefined) | 1 | 19* | 1 | -2 | -4 | -3 | -5
CCc1ccccc1N(C)S(=O)(=O)c1ccc2[nH]cc(C(=O)O)c(=O)c2c1 | 2 | 24* | -1 | 1 | 7 | 18* | -6
CCc1cccc(CC)c1N1C(=O)c2cc(N3CCOCC3)c([N+](=O)[O-])cc2C1=O | 1 | -1 | 6 | -5 | -5 | · | ·
CC(CCN1C(Nc2ccccc2)=NC[C@@H]1Cc1ccccc1)c1ccccc1 (some centres undefined) | 1 | -1 | 8 | -2 | -1 | · | ·
CC1CCCN(c2ccc3nncn3n2)C1 (centres undefined) | -1 | -3 | 9 | -4 | -1 | · | ·
N#Cc1ccc(C23CC4(C2)[C@H](CN(Cc2cccnc2)[C@@H]4c2ccccc2)C3c2ccccc2)cc1 (some centres undefined) | 2 | 20* | -43 | 15 | 17 | 17* | -2
Oc1ccc(-c2nccc(-c3ccc(F)cc3)n2)cc1 | 3 | 2 | 13 | 2 | -4 | · | ·
COc1ccc(CNC(=S)Nc2cc(OC)ccc2OC)cc1 | 2 | 63* | -3 | 0 | -3 | -3 | -5
CCOC(=O)C1=CCN(S(=O)(=O)c2ccc(C)cc2)C1c1cccc(Cl)c1 (centres undefined) | · | · | · | 4 | -1 | · | ·
Oc1ccc(C=Nc2ccc(N3CCOCC3)cc2)c(O)c1 | 2 | 1 | 15 | 5 | 12 | · | ·
COc1ccc(NC(=O)CSc2nnc3ccc(-c4cccnc4)nn23)c(OC)c1 | 3 | -3 | 6 | -1 | -1 | · | ·
CC1(C)Cc2c(C#N)c(N3CCN(C(=O)c4ccco4)CC3)nc(-c3ccco3)c2CS1 | 6 | 19* | 11 | -6 | 2 | 3 | -3
Cc1ccc(S(=O)(=O)Nc2cc(=O)[nH]c(SCC(=O)Nc3cccc(C)c3)n2)cc1 | 5 | 0 | -13 | -8 | -6 | · | ·
COc1ccccc1/C=C1\SC(=S)N(CCC(=O)Nc2nnc(C)s2)C1=O | 3 | 4 | -1 | -2 | 6 | · | ·
Cc1c(OC(C)C(=O)NCCCn2ccnc2)ccc2c3c(c(=O)oc12)CCC3 (centres undefined) | 1 | -1 | 3 | -10 | 1 | · | ·
O=C(CSc1nccc(=O)[nH]1)N1CCN(c2ccccc2)CC1 | 2 | 0 | 11 | 6 | -7 | · | ·
COc1ccc(C(CNC(=O)c2ccc(-c3ccccc3)cc2)N(C)C)cc1OC (centres undefined) | 2 | 43* | -47 | 5 | -6 | -2 | 1
O=[N+]([O-])c1ccc(Cl)cc1N/N=C/c1ccncc1 | 2 | 0 | 5 | 2 | 0 | · | ·
O=C1Nc2ccccc2N=C(c2ccc3c(c2)OCO3)C1N(C(=O)c1ccnc2ccccc12)c1ccccc1 (centres undefined) | · | · | · | 10 | 13 | · | ·
COc1ncccc1C(=O)N1CCCC(N2CCN(c3cccc(Cl)c3)CC2)C1 (centres undefined) | 2 | 49* | 2 | -7 | -2 | -7 | -6
